Compounds without any hit were thinned out: in the full panel of roughly 83,000, 20% have a hit.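 Interpretation: 100, growth as untreated; towards 0, rising growth inhibition; 0, no net growth; 0 to -100, cell death. Compounds scoring below 10 were considered active.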 Active and inactive are the calls of the source.
Each compound was assayed on NCI-H322M lung (assay: NCI-60 one-dose screen, 48 h (100 = growth as untreated, 0 = no growth, -100 = all killed)). Details: 10 µM unless noted.

Question: With `O=c1c2ccccc2c2nccn2c2cc(Cl)ccc12` as the compound, how does the growth read?
Answer: 129% (inactive)

Question: Which growth does the source give for `COC(=O)[C@H]1[C@H]2C[C@@H]3c4[nH]c5cc(OC)ccc5c4CCN3C[C@H]2C[C@@H](OC(=O)/C=C/c2cc(OC)c(OC)c(OC)c2)[C@@H]1OC` here?
Answer: 88.6% (inactive)

Question: For `COc1ccc(-c2c3c(N)nc(-c4ccncc4)nc3nc3c2c(C)nn3-c2ccccc2)cc1`, which growth is on record?
Answer: 74.3% (inactive)

Question: With `Cc1cc(C)cc(S(=O)(=O)n2ccc(-c3ccc4c(c3)CCC(C)(C)O4)n2)c1` as the compound, how does the growth read?
Answer: 92% (inactive)

Question: For `O=C1C(=O)/C(=C/c2ccccc2)CCCCCC/C1=C/c1ccccc1`, which growth is on record?
Answer: 94.5% (inactive)

Question: How did the growth turn out when `c1ccc2c(-c3nc4ccccc4[nH]3)cccc2c1` was run?
Answer: 64.5% (inactive)

Question: For `C/C(=C\CCc1ccoc1)CC/C=C(\C)CCCC1COC(=O)C1` (centres undefined), which growth is on record?
Answer: 88.9% (inactive)

Question: How did the growth turn out when `N#CSCC1CC(O)(c2ccccc2)C(c2ccccc2)C(c2ccc(Cl)cc2)O1` (centres undefined) was run?
Answer: 52.3% (inactive)

Question: With `COc1ccc(NC(=O)[C@@H]2C[C@H]2c2ccccc2)c(C(N)=O)c1` as the compound, how does the growth read?
Answer: 94.2% (inactive)

Question: Which growth does the source give for `COc1ccc(NS(=O)(=O)N2CCCCC2)cc1` here?
Answer: 102% (inactive)

Question: `COc1cccc(/C=C2\Cc3ccccc3C2=O)c1` was tested. Which growth did it give?
Answer: 110% (inactive)

Question: Which growth does the source give for `CNCCCn1c2c(c3ccc(F)cc3c1=O)C(=O)c1cc(OC)cnc1-2` here?
Answer: -1.98% (active)

Question: For `Cc1ccc(N/N=C(/C(=O)c2ccc(Cl)cc2)c2nc(C)cc(=O)[nH]2)cc1`, which growth is on record?
Answer: 106% (inactive)

Question: For `CCCCCCCC[Si](OCC)(OCC)OCC`, which growth is on record?
Answer: 103% (inactive)

Question: How did the growth turn out when `CCC(=O)Nc1cc2c(cc1Cl)-c1ccccc1C2` was run?
Answer: 106% (inactive)

Question: With `COc1ccc2c(c1)c(CC(=O)[Se]C)c(C)n2C(=O)c1ccc(Cl)cc1` as the compound, how does the growth read?
Answer: 55.8% (inactive)

Question: How did the growth turn out when `O=C(Nc1cccc(-n2cc(-c3ccncc3)c(-c3cc(O)cc(Cl)c3)n2)c1)Nc1ccc(Cl)c(Cl)c1` was run?
Answer: 19.5% (inactive)

Question: For `CC(=O)c1ccc(NS(=O)(=O)c2ccc([N+](=O)[O-])cc2)cc1`, which growth is on record?
Answer: 121% (inactive)

Question: With `O=C(C(=O)c1cc(Br)ccc1O)c1cc(Br)ccc1O` as the compound, how does the growth read?
Answer: 67.6% (inactive)

Question: `O=C1NC(=O)/C(=C\c2ccco2)S1` was tested. Which growth did it give?
Answer: 111% (inactive)

Question: With `C/C(=C\CCc1ccoc1)CC/C=C(\C)CCCNc1ccc(F)cc1` as the compound, how does the growth read?
Answer: 85.4% (inactive)

Question: How did the growth turn out when `COc1cc(C(=O)c2cc3c(cc2C)OCO3)cc(OC)c1OC` was run?
Answer: 36% (inactive)

Question: For `CCOc1cc(/C=C/C(=O)CC(=O)/C=C/c2ccc(OC(=O)CNCCN(CC)CC)c(OCC)c2)ccc1OC(=O)CNCCN(CC)CC`, which growth is on record?
Answer: -0.873% (active)

Question: How did the growth turn out when `Cc1nn2c(/C=C3/C(=O)Nc4cc(Cl)ccc43)c(-c3ccccc3)nc2s1` was run?
Answer: 31% (inactive)

Question: With `O=C(c1ccccc1)C(CN1CCCCC1)c1ccccc1` (centres undefined) as the compound, how does the growth read?
Answer: 88.3% (inactive)

Question: With `Cc1nn(-c2ccccc2)cc1/C=C1\SC(N2CCCCC2)=NC1=O` as the compound, how does the growth read?
Answer: 100% (inactive)

Question: `CN(C)c1ncnc2c1ncn2C1CCCCO1` (centres undefined) was tested. Which growth did it give?
Answer: 98.9% (inactive)

Question: Which growth does the source give for `CCOc1cc(/C=C/C(=O)C(C(=O)/C=C/c2ccc(OC(=O)CNc3nnc(C)s3)c(OCC)c2)C(=O)CNc2nnc(C)s2)ccc1OC(=O)CNc1nnc(C)s1` here?
Answer: 6.22% (active)

Question: `N#Cc1c(-c2ccccc2)cc(-c2ccccc2)n(CCCCCCC(=O)O)c1=O` was tested. Which growth did it give?
Answer: 96.5% (inactive)

Question: Which growth does the source give for `COc1ccc(C2=NN(C=O)C(c3cccc(Nc4ccnc5cc(Cl)ccc45)c3)C2)cc1` (centres undefined) here?
Answer: 45.8% (inactive)

Question: For `COc1cc(/C=C/c2cc(/C=C/c3ccc(O)c(OC)c3)n(C(=O)Cc3ccccc3)n2)ccc1O`, which growth is on record?
Answer: 9.62% (active)

Question: `O=C1c2cccc3c([N+](=O)[O-])ccc(c23)C(=O)N1CCCCl` was tested. Which growth did it give?
Answer: -96.2% [100 µM] (active)

Question: `CCOC(=O)/C(=C/CC/C(C)=C/CC/C(C)=C/CCc1ccoc1)CC(=O)N1CCCCC1` was tested. Which growth did it give?
Answer: -91.8% (active)

Question: Which growth does the source give for `Clc1ccc2nc(CI)c(CI)nc2c1` here?
Answer: 83.7% (inactive)

Question: `CNNc1ncnc2c1cnn2-c1ccc(S(N)(=O)=O)cc1` was tested. Which growth did it give?
Answer: 104% (inactive)

Question: Which growth does the source give for `Nc1nc2c(c(=O)[nH]1)C1(C(=O)Nc3ccccc31)c1c(nc(N)[nH]c1=O)N2` here?
Answer: 98.1% (inactive)

Question: For `Cc1[nH]cnc1/C=C1\SC(N2CCCCC2)=NC1=O`, which growth is on record?
Answer: 123% (inactive)

Question: How did the growth turn out when `COc1cccc(-c2nc3cc(NC(=O)c4ccc(Cl)c(C#N)c4)ccc3o2)c1` was run?
Answer: -13.2% (active)

Question: Which growth does the source give for `N#Cc1ccc(-c2csc(Nc3ccc4nc5n(c(=O)c4c3)CCC5)n2)cc1` here?
Answer: 104% (inactive)

From PubChem BioAssay (NCI)
